# Screening data as filed in PubChem.
# Sampled rows, rich in hits. Any-hit rate of the full collection: about 11%.
# SW480 rereplic: inducers of DNA re-replication in SW480 colon cancer cells; SW480 DNA re-replication, Hoechst DNA content imaging, 48 h; Potency, µM (highest dose often 46.1 µM), for the others: top-dose re-replication activation, most hits filed as activators; 1.8% of 340,000 active; AID 624297; note: potency is the fitted concentration of half-maximal effect; % of control where 0% means no effect; nearly all actives have a fitted effect of over 55% in size
#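 Treated cells incubate 48 hr (37 C, 5% CO2), are stained 40 min with Hoechst, and nuclear fluorescence is enumerated; a rise in nuclei with high DNA signal marks re-replication.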
# MCF10A rereplic: induces DNA re-replication in MCF 10a normal breast cells | Potency, µM (highest dose often 46.1 µM), inactives show at the top dose activity, positive = re-replication, most hits filed as activators | MCF 10A DNA re-replication, Hoechst nuclear intensity, 48 h | 2.9% of 350,000 active; note: potency is the fitted concentration of half-maximal effect; % of control where 0% means no effect; nearly all actives have a fitted effect of over 50% in size
# IL1B secr inh: inhibitors of inflammasome signaling (IL-1 beta secretion); THP-1 LPS/ATP IL-1B secretion, AlphaLISA, 16 h; hits give low values; activity change, % at 57.5 µM; 4.7% of 360,000 active; AID 743279; in the data active = activity change below about -50%; inconclusive = mostly about -30% to -49%; note: % is set by controls: 0 for no effect and ±100 for the full control effect
#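 Secreted IL-1B measured by AlphaLISA bead assay after 16 h compound exposure of THP-1 cells; compounds (final up to 57.5 uM) added 1 h before LPS (250 ng/mL) and ATP (1.25 mM) stimulation; lower signal means less secretion.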
# VP16 counter: counter-screen for ROR gamma inhibitors: Gal4-VP16 reporter; Drosophila S2 Gal4-VP16 UAS-luciferase, luminescence, 20 h; Potency, µM (series often up to 53.6 µM), without a hit: top-dose activity, negative = inhibition, usual class: inhibitors; 3.5% of 310,000 active; AID 2546;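 note: Gal4-VP16 expression switched on by copper sulfate through the metallothionein promoter; potency is the fitted concentration of half-maximal effect; % is set by controls: 0 for no effect and ±100 for the full control effect; nearly all actives have a fitted effect of over 50% in size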
# RORg inh: inhibitors of mouse ROR gamma transcriptional activity; Potency, µM (doses to about 53.6 µM), without a hit: at the top dose activity change, negative = inhibition, actives largely listed as inhibitors; 5.4% of 310,000 active; P51450; Drosophila S2 Gal4-RORgamma UAS-luciferase reporter, 20 h; AID 2551; note: potency is the fitted concentration of half-maximal effect; % is set by controls: 0 for no effect and ±100 for the full control effect; nearly all actives have a fitted effect of over 60% in size
# Target sequence (P51450 whole entry, looked up, the tested form may be a part): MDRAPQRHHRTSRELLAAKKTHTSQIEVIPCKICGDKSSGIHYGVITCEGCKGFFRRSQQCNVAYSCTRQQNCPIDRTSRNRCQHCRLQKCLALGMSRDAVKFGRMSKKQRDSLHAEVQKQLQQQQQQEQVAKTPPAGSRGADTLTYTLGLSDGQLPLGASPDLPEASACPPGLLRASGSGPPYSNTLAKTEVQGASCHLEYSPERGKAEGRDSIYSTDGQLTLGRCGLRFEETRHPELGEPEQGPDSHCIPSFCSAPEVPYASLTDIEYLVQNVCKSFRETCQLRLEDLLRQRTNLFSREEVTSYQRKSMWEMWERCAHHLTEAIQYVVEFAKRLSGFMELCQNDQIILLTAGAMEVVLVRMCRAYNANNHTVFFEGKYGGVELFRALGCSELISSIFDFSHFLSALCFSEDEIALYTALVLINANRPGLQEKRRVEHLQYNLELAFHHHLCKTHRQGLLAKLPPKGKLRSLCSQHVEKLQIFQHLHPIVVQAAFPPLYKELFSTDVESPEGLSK
#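 Drosophila S2 cells stably expressing Gal4-DBD/mouse RORγ fusion under metallothionein promoter plus UAS-luciferase; compound 1 h, then 700 uM CuSO4 induction for 20 h at ambient temperature; inhibition read as reduced luminescence.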
# * = called active by the depositor; ? = inconclusive; nt = no result shown; [ ] = dose if it differs, or a comment. Unless noted, calls come from the whole dose curve; as a rule, active = well fitted curve in the direction sought with a large enough effect; inconclusive = small, poorly fitted or top-dose-only effect, or another doubt; inactive = no such curve, though single readings can be large; an effect the other way counts as inactive or inconclusive.
SMILES,SW480 rereplic,MCF10A rereplic,IL1B secr inh,VP16 counter,RORg inh
CC(C)(C)OC(=O)N(Cc1ccccc1)Cc1ccccc1OCc1cccc(NC(=O)c2ccccc2)c1,-0.1%,?,8.3,nt,nt
Nc1ccccc1-c1nc2ccccc2s1,?,16.4µM*,41.7,-1.1%,12.5%
OCCCn1c(-c2ccccc2)csc1=Nc1ccccc1,-6.1%,?,-1.8,-11.2%,?
O=C(CN1CCCCC1)Nc1ccc(C(F)(F)F)cc1Cl,-49.9%,-11.7%,nt,0.1%,1.9%
CCN1CCN(S(=O)(=O)c2ccc(Cl)c(C(=O)Nc3ccccc3N3CCOCC3)c2)CC1,0.3%,26.1%,-8.4,nt,nt
O=C(C[C@@H]1C/C=C\C[C@H](Cc2ccc(F)cc2)C(=O)OC[C@@H]2CCCN2C1=O)N[C@H](CO)Cc1ccccc1,3.0%,?,-0.6,nt,nt
C/C(=N/Nc1ccc([N+](=O)[O-])cc1)c1ccc(C)cc1C,?,?,-80.8*,-56.3%,-3.4%
Cc1[nH]c2ccccc2c1SCCN,-0.6%,0.1%,-14.8,nt,nt
COc1ccc2c(c1)C(=O)[C@H](OC(=O)NCCc1ccc(OC)c(OC)c1)[C@@H](c1ccc(OC)c(Br)c1)O2,nt,nt,nt,-2.4%,21.6%
C[C@@]12C(=O)Nc3ccccc3C(=O)N1[C@H]1c3cc(Br)ccc3OC[C@@H]1[C@@H]2c1ccccc1,?,3.26µM*,-4.9,nt,nt
CC1CN(C(=O)c2ccc(OC3CCN(Cc4ccccn4)CC3)cc2)CCN1C (configuration not stated),-0.7%,23.5%,11.2,1.7%,-12.4%
O=c1c(Cl)c(O)c2cccc3c4ccccc4n1c23,-3.5%,23.1µM*,18.9,-26.2%,7.0%
S=C(NCCc1ccccc1)N1CCN(C(c2ccccc2)c2ccccc2)CC1,3.0%,13.4%,-2.5,?,10µM*
S=C(NCc1ccco1)NCc1ccco1,15.1%,2.6%,4.1,nt,nt
CC(C)c1ccc(OCC(=O)NC2=NCCS2)cc1,-4.2%,0.6%,-18.0,-22.2%[10 µM],14.1µM*
Cc1cccc2c1N(CCOc1ccc(C(C)(C)C)cc1)C(=O)C2=O,?,?,-6.5,?,-32.7%
CC(C)CN(C(=O)COC(=O)C12CC3CC(CC(C3)C1)C2)c1c(N)n(Cc2ccccc2)c(=O)[nH]c1=O,4.11µM*,-20.6%,2.9,nt,nt
O=C(O)CNC(=S)N(Cc1ccccc1)Cc1cccs1,-1.3%,0.2%,28.7,3.0%,16.6%
O=C(NC1CCCC1)C(c1ccccc1)n1c(-c2cccc3ccccc23)nc2ccccc21 (configuration not stated),nt,nt,22.0,nt,nt
Oc1ccc(Br)cc1-c1n[nH]c(=S)n1Cc1ccccc1,11.2%,8.6%,-6.3,-7.8%,10µM*
Cc1cc2oc(=O)cc(-c3ccccc3)c2c(C)c1-c1ccoc1,nt,nt,nt,-2.8%,-10.4%
CSc1cccc(NC(=O)CN(C)S(=O)(=O)c2cnc[nH]2)c1,?,-2.3%,26.8,-2.6%,23.4%
COc1ccc(Cl)cc1C(=O)NNC(=S)NC1CCCCC1,-36.9%,0.0%,33.3,?,0.251µM*
COc1ccc(CNCCC(c2ccccc2)C2CCOC(C)(C)C2)cc1 (configuration not stated),0.4%,1.6%,-80.5*,4.2%,1.7%
C=CCOc1ccc(CNn2cn[nH]c2=S)cc1,-0.6%,1.9%,5.7,?,12.6µM*
SMILES,SW480 rereplic,MCF10A rereplic,IL1B secr inh,VP16 counter,RORg inh
CSCCC(NC(=O)c1ccccc1Cl)C(=O)Nc1cccc(S(=O)(=O)N2CCCC2)c1 (configuration not stated),5.2%,11.5%,0.1,nt,nt
CCOc1ccc(S(=O)(=O)N2CCOCC2)cc1NC(=O)CSC(=S)N1CCCC1,-1.2%,3.0%,-4.4,nt,nt
CC1(C(=O)NS(=O)(=O)c2ccc(F)cc2F)CCN1C(=O)CC(c1ccccc1)c1ccccc1 (configuration not stated),nt,nt,26.1,nt,nt
Cc1nn(-c2ccccc2)c(N)c1N=Nc1ccc(Cl)cc1,?,?,-76.1*,-1.5%,?
CCOC(=O)c1c(C)oc2ccc(OCc3cc(C(=O)OC)oc3C)cc12,29.4%,6.51µM*,-17.0,14.3%,-19.3%
O=C(NCc1ccco1)/C(=C\c1ccco1)NC(=O)c1ccccc1Cl,11.6µM*,-10.6%,-3.7,22.2%,-8.9%
O=C1C=CC(=O)N1CCCCCCCCCCN1C(=O)C=CC1=O,6.51µM*,?,-86.6*,nt,nt
COC(=O)CC1CC2(C(=O)OC)c3[nH]c4ccccc4c3CCN2C1=O (configuration not stated),nt,nt,16.6,nt,nt
CCC(=O)CC(NC(=O)OC)c1ccc(F)cc1 (configuration not stated),nt,nt,nt,-8.0%[10 µM],7.5%[10 µM]
COC(=O)c1[nH]c2c(c1C)C(=O)CC(c1cccs1)C2 (configuration not stated),?,2.06µM*,20.0,10.2%,7.8%
CCNc1cc2c(cc1O)CCC1C2CCC2(C)C(O)CCC12 (configuration not stated),?,?,-101.1*,nt,nt
NC(=O)c1ccccc1NC(=O)COC(=O)C1(c2ccccc2)CC1,-1.8%,13.6%,-3.6,nt,nt
CN1CCN(c2nnc(-c3cccs3)c3ccccc23)CC1,-8.5%,-0.2%,-54.4*,-0.4%,20.2%
O=C(CCN1CCCCC1)N1CCc2c([nH]c3ccccc23)C1c1cccnc1 (configuration not stated),-3.5%,9.5%,?,nt,nt
CC(C)CN(C)Cc1c(C(=O)N2CCc3ccccc3C2)nc2ccc(Cl)cn12,2.3%,11.4%,-82.8*,6.4%,-5.3%
CC(=O)Nc1ccc(C(=O)CSc2nnc(-c3ccccc3F)n2CCc2ccccc2)cc1,-12.0%,3.9%,8.0,nt,nt
Fc1ccccc1-c1ccc(/C=N/Nc2nc3ccccc3[nH]2)o1,?,18.4µM*,0.0,3.55µM*,3.16µM*
CCC1=NN(C(=O)Cc2ccc([N+](=O)[O-])cc2)C(O)(c2ccncc2)C1 (configuration not stated),-10.7%,-10.9%,-13.9,3.2%,17.8µM*
CCCc1sc(N)nc1-c1ccc(C)cc1,5.0%,0.6%,-5.9,-3.4%,?
CCCn1c(-c2cccs2)nc2nc3ccccc3nc21,3.5%,580.0%[0.0737 µM],11.7,-6.5%,-5.7%
CCn1c(CCNC(=O)c2ccc(C)cc2)n[nH]c1=S,-64.0%,-6.5%,12.1,25.0%,6.0%
CC(C)C[C@H](NC(=O)c1nc[nH]c1C(=O)N[C@@H](CCCCNC(=O)OC(C)(C)C)C(=O)OC(C)(C)C)C(=O)OCc1ccccc1,?,?,-19.1,?,7.08µM*
CCNc1nc(NCC)nc(N(C)N)n1,4.6%,9.7%,9.6,?,7.08µM*
COC(=O)[C@@]12CCCN1[C@H](c1ccc(-c3ccc4c(c3)OCO4)cc1)[C@H]1C(=O)N(C)C(=O)[C@H]12,12.2%,-1.5%,8.0,nt,nt
CN1CCC(OC(=O)C(Oc2ccc(Cl)cc2)Oc2ccc(Cl)cc2)CC1,7.3%,-1.5%,nt,2.1%,6.9%
Cc1ccc(-c2n[nH]c(=S)n2/N=C/c2cccn2C)cc1,-4.6%,2.0%,1.6,11.2µM*,3.16µM*
CCCCC(=O)Nc1cccc(-c2cn3ccccc3n2)c1,-0.5%,0.9%,-8.7,-28.1%,-35.8%
Oc1ccc(Br)cc1-c1cc(-c2ccc(Cl)cc2)n[nH]1,14.6µM*,14.6µM*,-14.4,?,?
